From ChEMBL document CHEMBL2218924, “A broad activity screen in support of a chemogenomic map for kinase signalling research and drug discovery” (Biochem J, 2013) come the findings set out here.

Structures are written as SMILES.

A word on the residual activity: it is the signal under treatment as a percentage of the control signal.

The target in one assay is Death-associated protein kinase 3 (Homo sapiens) (UniProt O43293). Conditions: at 1 µM.
Sequence of Death-associated protein kinase 3 (Homo sapiens) (O43293 whole entry, looked up): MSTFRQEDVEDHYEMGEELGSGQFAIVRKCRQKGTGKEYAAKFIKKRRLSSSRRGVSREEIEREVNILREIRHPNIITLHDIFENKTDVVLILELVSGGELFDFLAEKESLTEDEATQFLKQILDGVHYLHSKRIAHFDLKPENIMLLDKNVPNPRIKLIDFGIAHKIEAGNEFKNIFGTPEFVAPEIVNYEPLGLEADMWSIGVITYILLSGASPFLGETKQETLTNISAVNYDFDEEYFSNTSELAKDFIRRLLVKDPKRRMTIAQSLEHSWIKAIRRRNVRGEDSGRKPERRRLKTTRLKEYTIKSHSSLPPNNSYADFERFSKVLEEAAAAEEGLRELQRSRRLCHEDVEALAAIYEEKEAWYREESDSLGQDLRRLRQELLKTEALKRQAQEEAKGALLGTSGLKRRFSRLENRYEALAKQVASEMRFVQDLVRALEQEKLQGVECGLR
Take `O=C1Nc2ccc3ncsc3c2/C1=C/c1c[nH]cn1`: the residual activity came out at 68%.
Still for that read-out and setting: then `O=c1[nH]c2ccccc2n1C1CCN(Cc2ccc(-c3nc4cc5[nH]cnc5cc4nc3-c3ccccc3)cc2)CC1`, with 100%; and `C[S+]([O-])c1ccc(-c2nc(-c3ccc(F)cc3)c(-c3ccncc3)[nH]2)cc1` (configuration not stated), with 98%.
On the same count and under the same terms, then `O=C1NC(=O)c2c1c1c3ccccc3n3c1c1c2c2ccccc2n1C1CCC3O1`, with 80%; and `CC(C)[C@H](CO)Nc1nc(Nc2cccc(Cl)c2)c2ncn(C(C)C)c2n1`, with 96%; and `COc1cc2ncnc(Nc3ccc(OCc4ccccc4)cc3)c2cc1OC`, with 86%.
The same measure, in the same setting: to `O=[N+]([O-])/C=C/c1ccc2c(c1)OCO2` belongs 96%; to `COc1ccc2c(c[n+](C)c3c4cc5c(cc4ccc23)OCO5)c1OC`, 94%.
For `COC(=O)[C@@]1(O)C[C@H]2O[C@]1(C)n1c3ccccc3c3c4c(c5c6ccccc6n2c5c31)C(=O)NC4`, the residual activity came out at 12%.

The next assay shares this target. Conditions: at 10 µM.
Turning to `O=C1Nc2ccc3ncsc3c2/C1=C/c1c[nH]cn1`, the residual activity is 50%.
The same measure, in the same setting: to `CCn1cnc2c(Nc3cccc(Cl)c3)nc(N[C@@H]3CCCC[C@@H]3N)nc21` belongs 55%; to `O=c1[nH]c2ccccc2n1C1CCN(Cc2ccc(-c3nc4cc5[nH]cnc5cc4nc3-c3ccccc3)cc2)CC1`, 95%.
Same read-out and setting: then `C[S+]([O-])c1ccc(-c2nc(-c3ccc(F)cc3)c(-c3ccncc3)[nH]2)cc1` (configuration not stated), with 100%.
On to `O=C1NC(=O)c2c1c1c3ccccc3n3c1c1c2c2ccccc2n1C1CCC3O1`, for which the residual activity worked out at 78%.
Still for that read-out and setting: to `COc1cc2ncnc(Nc3ccc(OCc4ccccc4)cc3)c2cc1OC` belongs 104%.
On the same count and under the same terms, then `O=[N+]([O-])/C=C/c1ccc2c(c1)OCO2`, with 128%; and `COc1cc(OC)c(/C=C2\C(=O)Nc3ccccc32)c(OC)c1`, with 96%; and `O=C1c2ccccc2-c2nc3nnnn3nc21`, with 114%.
Regarding `COC(=O)[C@@]1(O)C[C@H]2O[C@]1(C)n1c3ccccc3c3c4c(c5c6ccccc6n2c5c31)C(=O)NC4`, the residual activity was determined as 2%.

For a further assay, the target named is RAF proto-oncogene serine/threonine-protein kinase (Homo sapiens) (UniProt P04049). The settings on record: at 1 µM.
Sequence of RAF proto-oncogene serine/threonine-protein kinase (Homo sapiens) (P04049 whole entry): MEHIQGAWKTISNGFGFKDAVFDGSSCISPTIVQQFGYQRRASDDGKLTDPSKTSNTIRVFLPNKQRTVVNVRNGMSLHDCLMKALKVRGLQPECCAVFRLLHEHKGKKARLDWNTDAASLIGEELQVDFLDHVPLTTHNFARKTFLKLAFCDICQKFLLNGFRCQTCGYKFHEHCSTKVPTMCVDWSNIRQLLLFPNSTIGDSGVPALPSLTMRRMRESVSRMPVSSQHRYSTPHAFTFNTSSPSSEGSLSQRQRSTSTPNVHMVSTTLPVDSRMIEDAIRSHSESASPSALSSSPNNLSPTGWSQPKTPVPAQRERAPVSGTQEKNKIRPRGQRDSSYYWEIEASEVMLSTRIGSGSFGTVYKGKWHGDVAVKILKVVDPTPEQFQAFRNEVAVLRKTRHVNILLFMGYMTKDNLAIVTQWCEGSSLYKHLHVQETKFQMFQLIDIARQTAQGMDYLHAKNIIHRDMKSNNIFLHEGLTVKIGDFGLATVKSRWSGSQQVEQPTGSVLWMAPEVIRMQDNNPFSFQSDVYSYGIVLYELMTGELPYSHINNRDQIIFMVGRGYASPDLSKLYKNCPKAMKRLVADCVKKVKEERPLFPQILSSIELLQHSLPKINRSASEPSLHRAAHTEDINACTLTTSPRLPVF
Take `O=C1Nc2ccc3ncsc3c2/C1=C/c1c[nH]cn1`: the residual activity came to 48%.
On to `CCn1cnc2c(Nc3cccc(Cl)c3)nc(N[C@@H]3CCCC[C@@H]3N)nc21`, for which the residual activity was 68%.
The same measure, in the same setting: then `O=c1[nH]c2ccccc2n1C1CCN(Cc2ccc(-c3nc4cc5[nH]cnc5cc4nc3-c3ccccc3)cc2)CC1`, with 94%; and `c1cc(-c2cnn3cc(-c4ccc(OCCN5CCCCC5)cc4)cnc23)ccn1`, with 82%.
For `C[S+]([O-])c1ccc(-c2nc(-c3ccc(F)cc3)c(-c3ccncc3)[nH]2)cc1` (configuration not stated), the residual activity was found to be 17%.
On the same count and under the same terms, then `O=C1NC(=O)c2c1c1c3ccccc3n3c1c1c2c2ccccc2n1C1CCC3O1`, with 77%; and `CC(C)[C@H](CO)Nc1nc(Nc2cccc(Cl)c2)c2ncn(C(C)C)c2n1`, with 73%.
Still for that read-out and setting: to `COc1cc2ncnc(Nc3ccc(OCc4ccccc4)cc3)c2cc1OC` belongs 86%.
Still for that read-out and setting: then `O=[N+]([O-])/C=C/c1ccc2c(c1)OCO2`, with 87%; and `N/C(=N\[N+](=O)[O-])N/N=C\c1ccc(-c2cccc([N+](=O)[O-])c2)o1`, with 88%.
`COc1cc(OC)c(/C=C2\C(=O)Nc3ccccc32)c(OC)c1`: the residual activity turned out to be 67%.
The same measure, in the same setting: then `COc1ccc2c(c1)/C(=C/c1cnc[nH]1)C(=O)N2`, with 75%; and `COC(=O)[C@@]1(O)C[C@H]2O[C@]1(C)n1c3ccccc3c3c4c(c5c6ccccc6n2c5c31)C(=O)NC4`, with 78%.

A further assay has the same target. Conditions: at 10 µM.
Take `O=C1Nc2ccc3ncsc3c2/C1=C/c1c[nH]cn1`: the residual activity worked out at 35%.
Same read-out and setting: to `CCn1cnc2c(Nc3cccc(Cl)c3)nc(N[C@@H]3CCCC[C@@H]3N)nc21` belongs 23%; to `O=c1[nH]c2ccccc2n1C1CCN(Cc2ccc(-c3nc4cc5[nH]cnc5cc4nc3-c3ccccc3)cc2)CC1`, 109%.
The same measure, in the same setting: to `c1cc(-c2cnn3cc(-c4ccc(OCCN5CCCCC5)cc4)cnc23)ccn1` belongs 47%; to `C[S+]([O-])c1ccc(-c2nc(-c3ccc(F)cc3)c(-c3ccncc3)[nH]2)cc1` (configuration not stated), 3%; to `O=C1NC(=O)c2c1c1c3ccccc3n3c1c1c2c2ccccc2n1C1CCC3O1`, 98%.
Still for that read-out and setting: then `CC(C)[C@H](CO)Nc1nc(Nc2cccc(Cl)c2)c2ncn(C(C)C)c2n1`, with 43%; and `COc1cc2ncnc(Nc3ccc(OCc4ccccc4)cc3)c2cc1OC`, with 96%.
As to `O=[N+]([O-])/C=C/c1ccc2c(c1)OCO2`, the residual activity was 101%.
On the same count and under the same terms, then `N/C(=N\[N+](=O)[O-])N/N=C\c1ccc(-c2cccc([N+](=O)[O-])c2)o1`, with 80%; and `COc1cc(OC)c(/C=C2\C(=O)Nc3ccccc32)c(OC)c1`, with 67%.
The same measure, in the same setting: to `O=C1c2ccccc2-c2nc3nnnn3nc21` belongs 101%; to `COc1ccc2c(c1)/C(=C/c1cnc[nH]1)C(=O)N2`, 74%.
Same read-out and setting: to `COC(=O)[C@@]1(O)C[C@H]2O[C@]1(C)n1c3ccccc3c3c4c(c5c6ccccc6n2c5c31)C(=O)NC4` belongs 69%.

The next assay deals with Mast/stem cell growth factor receptor Kit (Homo sapiens) (UniProt P10721). Conditions: at 1 µM.
Sequence of Mast/stem cell growth factor receptor Kit (Homo sapiens) (P10721 whole entry): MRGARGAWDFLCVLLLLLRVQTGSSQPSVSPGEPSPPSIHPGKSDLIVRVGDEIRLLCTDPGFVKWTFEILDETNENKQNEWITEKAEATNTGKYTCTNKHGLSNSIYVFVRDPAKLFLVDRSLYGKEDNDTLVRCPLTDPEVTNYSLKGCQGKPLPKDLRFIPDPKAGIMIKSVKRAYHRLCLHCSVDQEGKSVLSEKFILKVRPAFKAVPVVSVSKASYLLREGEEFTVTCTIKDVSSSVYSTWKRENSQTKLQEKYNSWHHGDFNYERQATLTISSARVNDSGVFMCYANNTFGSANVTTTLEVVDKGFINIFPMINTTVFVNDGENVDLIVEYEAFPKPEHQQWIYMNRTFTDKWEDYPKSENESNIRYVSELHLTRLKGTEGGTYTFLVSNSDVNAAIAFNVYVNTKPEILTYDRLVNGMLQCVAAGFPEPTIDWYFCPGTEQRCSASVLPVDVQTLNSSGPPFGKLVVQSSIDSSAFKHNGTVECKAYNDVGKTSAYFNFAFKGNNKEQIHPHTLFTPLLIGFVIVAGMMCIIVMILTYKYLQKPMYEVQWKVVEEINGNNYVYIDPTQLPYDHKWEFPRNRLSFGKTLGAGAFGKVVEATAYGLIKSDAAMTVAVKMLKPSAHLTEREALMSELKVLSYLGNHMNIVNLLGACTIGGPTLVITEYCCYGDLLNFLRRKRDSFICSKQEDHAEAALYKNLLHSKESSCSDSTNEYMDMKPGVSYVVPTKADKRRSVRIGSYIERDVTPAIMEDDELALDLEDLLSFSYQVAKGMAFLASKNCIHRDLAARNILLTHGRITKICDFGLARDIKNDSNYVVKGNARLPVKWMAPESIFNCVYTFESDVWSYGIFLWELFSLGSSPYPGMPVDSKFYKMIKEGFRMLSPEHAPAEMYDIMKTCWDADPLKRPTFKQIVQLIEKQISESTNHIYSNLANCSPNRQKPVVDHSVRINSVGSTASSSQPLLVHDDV
Regarding `O=C1Nc2ccc3ncsc3c2/C1=C/c1c[nH]cn1`, the residual activity was found to be 25%.
`O=c1[nH]c2ccccc2n1C1CCN(Cc2ccc(-c3nc4cc5[nH]cnc5cc4nc3-c3ccccc3)cc2)CC1`: the residual activity came to 121%.
For the compound `c1cc(-c2cnn3cc(-c4ccc(OCCN5CCCCC5)cc4)cnc23)ccn1`, the residual activity is 5%.
Still for that read-out and setting: to `C[S+]([O-])c1ccc(-c2nc(-c3ccc(F)cc3)c(-c3ccncc3)[nH]2)cc1` (configuration not stated) belongs 119%; to `CC(C)[C@H](CO)Nc1nc(Nc2cccc(Cl)c2)c2ncn(C(C)C)c2n1`, 117%; to `COc1cc2ncnc(Nc3ccc(OCc4ccccc4)cc3)c2cc1OC`, 98%.
On the same count and under the same terms, then `CCc1nc(-c2ccc(OC)cc2)[nH]c1-c1ccncc1`, with 127%; and `O=[N+]([O-])/C=C/c1ccc2c(c1)OCO2`, with 113%.
On to `COc1cc(OC)c(/C=C2\C(=O)Nc3ccccc32)c(OC)c1`, for which the residual activity was 98%.
The same measure, in the same setting: then `COc1ccc2c(c[n+](C)c3c4cc5c(cc4ccc23)OCO5)c1OC`, with 123%.
On the same count and under the same terms, to `COC(=O)[C@@]1(O)C[C@H]2O[C@]1(C)n1c3ccccc3c3c4c(c5c6ccccc6n2c5c31)C(=O)NC4` belongs 76%.
